aSyn 5UTR act – Activators via SNCA 5'UTR binding, MLPCN | alpha-synuclein 5'UTR reporter, activators screen | activity score, % (tested at 7.5 µM), hits read low | actives 7.1% (n = 300,000) | AID 1814, 2009; in the data active means activity score below about -60%
Each line names hits and unclear results; the compound was inactive in the other large screens. These entries were drawn from the full list.

O=C(CSc1nnc(-c2ccccc2O)o1)N1CCOCC1	aSyn 5UTR act -69
COCCNC(=O)c1noc2c1CCc1cc(OC)ccc1-2	aSyn 5UTR act -98
O=C(c1cn(-c2ccc(Cl)c(Cl)c2)nn1)C1CC1	aSyn 5UTR act -107.3
Cc1cccc(NC(=O)Cc2noc3ccccc23)c1	aSyn 5UTR act -82
COC(=O)C1CCN(C(=O)CCCOc2ccccc2)CC1	aSyn 5UTR act -83
CCCn1nnc(NC(=O)c2ccc3ccccc3c2)n1	aSyn 5UTR act -185
COc1ccc(C(=O)N/N=C(/C)c2ccc(N3CCCCC3)cc2)cc1	aSyn 5UTR act -68
O=C(Nc1ccc2c(c1)OCCO2)c1ccc(Cl)c([N+](=O)[O-])c1	aSyn 5UTR act -105
CCCc1cc(C(=O)Nc2ccc(CC)cc2)no1	aSyn 5UTR act -169.2
c1cncc(-c2nc3cc4ccccc4cc3[nH]2)c1	aSyn 5UTR act -79
O=C(N/C=C/c1ccccc1)c1ccccc1	aSyn 5UTR act -135
COc1cc(C(=O)N/N=C(\C)c2ccccn2)cc(OC)c1OC	none
Nn1c(-c2cccs2)nc2sc3c(c2c1=O)CCCC3	aSyn 5UTR act -149
Cc1cnc(C(=O)Nc2ccc(C(C)C)cc2)cn1	aSyn 5UTR act -142.5
COc1ccccc1N1C(=O)C(Cl)=C(Nc2ccccc2O)C1=O	aSyn 5UTR act -126.9
COc1ccc(-c2nc(-c3cccnc3)no2)cc1OC	aSyn 5UTR act -132
COC(=O)c1cccc(NC(=O)c2onc3c2CCCC3)c1	none
COc1ccc2nc(NC(=O)CSc3nnc(-c4ccoc4C)n3C)sc2c1	aSyn 5UTR act -134
COc1ccc(/C=C/C(=O)NC2=NCCS2)cc1OC	aSyn 5UTR act -148
CCc1sc(C(=O)Nc2nccs2)cc1C	aSyn 5UTR act -122.6
Cc1nc(-c2ccccc2)sc1C(=O)NN	aSyn 5UTR act -102
CCOC(=O)/C=C(/C)N1N=C(c2ccc(OC)cc2)CC1c1cccc([N+](=O)[O-])c1 (stereo not drawn)	aSyn 5UTR act -166
O=C(Nc1cccc(-c2csc(Nc3ccccc3)n2)c1)c1ccccc1	aSyn 5UTR act -142.3
O=C(/C=C\Nc1ccc(Br)cc1)c1cccnc1	aSyn 5UTR act -69
CC(C)(C)Nc1nc(-c2ccc3c(c2)CCN3C(=O)C2CC2)cs1	aSyn 5UTR act -80.4
COc1ccc(C(=O)/C=C/c2ccccc2OC)c(OC(=O)c2ccc([N+](=O)[O-])cc2)c1	aSyn 5UTR act -332
CC(=O)Nc1cccc(-n2nnc(SCC(=O)c3ccccc3)n2)c1	aSyn 5UTR act -121.3
Cc1ccc(CNC(=O)C2CC(c3cccc([N+](=O)[O-])c3)=NO2)o1 (stereo not drawn)	aSyn 5UTR act -88
CC(C)COC(=O)c1ccc(NC(=O)C2C3CCC(C3)C2C(=O)O)cc1 (stereo not drawn)	aSyn 5UTR act -131.3
CCCc1ccc2oc(C(=O)N(C)Cc3cnccn3)c(C)c2c1	aSyn 5UTR act -73
O=C(CSc1nnc(NC(=O)c2ccc(F)cc2F)s1)NC1CC1	aSyn 5UTR act -69
c1cncc(CNc2cccc(-c3nc4ccccc4[nH]3)c2)c1	aSyn 5UTR act -145
Cc1ccc(O)c(C2=Nc3ccccc3C2(C)C)c1	aSyn 5UTR act -156.8
O=C(/C=C/c1ccc2ccccc2c1)c1ccoc1	aSyn 5UTR act -123
Cc1ccccc1OCc1nc2ccccc2c(=O)n1/N=C/c1ccco1	aSyn 5UTR act -66
Cc1ccc(NC(=S)Nc2cc(C)on2)cc1	aSyn 5UTR act -71.3
Cc1cccc(NC(=O)COc2ccc(Br)cc2)n1	aSyn 5UTR act -70.6
COc1cc2c(cc1NC(=O)C(C)Sc1ccc(C)cc1)oc1ccccc12 (stereo not drawn)	aSyn 5UTR act -108.7
Cc1cccc(Nc2nnc(SCC(=O)Nc3ccccc3[N+](=O)[O-])s2)c1C	aSyn 5UTR act -90
Cc1[nH]c2ccccc2c1C(=O)C(=O)Nc1ccc2c(c1)OCO2	aSyn 5UTR act -91
O=C(Nc1ccccc1Cl)c1cc(=O)c2ccccc2o1	aSyn 5UTR act -144.4
Cc1ccc(C)c(C(=O)Nc2nc3ccccc3[nH]2)c1	aSyn 5UTR act -69.4
CCOC(=O)C/C(C)=N/NC(=O)c1cccs1	aSyn 5UTR act -131
COc1ncccc1-c1nnn(-c2ccc(F)cc2)n1	aSyn 5UTR act -97.0
COc1ccc(OC)c(N/C=C/C(=O)c2ccccc2)c1	none
Cc1c(Cl)cccc1NC(=O)c1cc(-c2ccco2)on1	aSyn 5UTR act -108
COc1ncccc1-c1nnn(-c2ccc(C)cc2)n1	aSyn 5UTR act -160.6
O=C(Nc1ccc(F)cc1F)c1cc2n(n1)C(C(F)(F)F)C1CCCCC1N2 (stereo not drawn)	aSyn 5UTR act -68.6
CC1=NN(c2ccc(C)c(C)c2)C(=O)/C1=C\C=C\c1ccc([N+](=O)[O-])o1	none
CCOC(=O)c1ccc(-c2nnc(-c3ccc(Cl)cc3Cl)o2)cc1	aSyn 5UTR act -207
Cn1cccc1/C=N/NC(=O)c1cccs1	aSyn 5UTR act -70.0
CN(C)c1ccc(NC(=O)/C=C/c2ccccc2Cl)cc1	aSyn 5UTR act -161
O=C(NCCS(=O)(=O)N1CCN(c2ccc(F)cc2)CC1)c1ccc(Br)o1	none
Cc1nc2nc(NC(=O)c3ccco3)nn2c(C)c1Cl	aSyn 5UTR act -95
Fc1cccc2sc(Nc3nnc(-c4ccco4)o3)nc12	aSyn 5UTR act -109
O=C1CC(c2ccccc2Cl)=NN(c2ncnc3ccccc23)C1=O	aSyn 5UTR act -74
O=C(Nc1ccccc1F)c1ccc(C(=O)c2ccccc2)cc1	aSyn 5UTR act -100.1
O=C(Nc1cccc([N+](=O)[O-])c1)Nc1ccc2c(c1)CCC2	aSyn 5UTR act -105
COc1ccc(C(=O)NCCn2cc(SCC(=O)Nc3nnc(C)s3)c3ccccc32)cc1	aSyn 5UTR act -69
Cc1ccc(C(=O)N2C(CC(=O)Nc3ccc(Cl)cc3)C(=O)NC3CCCCC32)cc1 (stereo not drawn)	aSyn 5UTR act -71.9
Cc1ccc(C(=O)Cn2c(=N)n(N)c3ccccc32)cc1	aSyn 5UTR act -166.0
C/C(=N\Nc1nncc2ccccc12)c1ccc(C(C)(C)C)cc1	aSyn 5UTR act -84
COc1cc(SC)ccc1C(=O)Nc1ncc(Cl)cc1Cl	aSyn 5UTR act -91
CCC(C)(C)c1ccc(Oc2ccc(N)cc2)cc1	none
COc1ccc(OCCN2C(=O)c3cccc(N)c3C2=O)cc1	aSyn 5UTR act -97.7
Cc1ccn2c(C(=O)c3ccc(Cl)cc3)cnc2c1	aSyn 5UTR act -81
Cc1cc(C(=O)Nc2ccc3c(c2)OCO3)no1	aSyn 5UTR act -107.2
Cn1nc(CC(=O)Nc2ccc(N3CCN(C(=O)OC(C)(C)C)CC3)cc2)c2ccccc2c1=O	none
CC(C)(C)C(=O)N/C(N)=N/c1nc2ccccc2o1	aSyn 5UTR act -63.4
CCOc1ccc(-n2nc3ccc(N)cc3n2)cc1	none
O=C(NCCC1=CCCCC1)NC12CC3CC(CC(C3)C1)C2	aSyn 5UTR act -118
O=C(Nc1ccc(Cl)cc1Cl)C1=Cc2ccccc2OC1	aSyn 5UTR act -192
COc1ccc(N/C(C)=C/C(=S)Nc2ccccc2)cc1	aSyn 5UTR act -75
CCCCOc1ccc2c(c1)C(=O)c1cc(O)ccc1-2	aSyn 5UTR act -208.7
COc1cc(SC)ccc1C(=O)Nc1ccc(C)cc1	aSyn 5UTR act -142
C/C(=N/NC(=O)OC(C)(C)C)c1ccco1	aSyn 5UTR act -86
Cn1/c(=N\NC(=O)c2ccccc2Cl)sc2ccccc21	aSyn 5UTR act -89
CC(C)C(=O)Nc1nnc(NC(=S)Nc2ccccc2)s1	aSyn 5UTR act -126.6
C/C(=N\Nc1cc(C)nc(-c2ccccc2O)n1)c1ccccc1	aSyn 5UTR act -65
